Several values for one entry are separate records, joined by “and”; a condition that tells them apart may be missing. Equal entries are not always repeated. Activity calls are given as the source filed them.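 The calls were made as follows, unless noted: active = normalized viability below 100% at a tested concentration; inactive = the rest.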
Assays:
[1] = Wnt pathway potentiators raising nuclear beta-catenin – imaging, WNT3A-conditioned medium, mouse C2C12, NPC library, primary screen (AID 1117326; in the data active = nuclear beta-catenin stimulation mostly above about 4.2%, no sharp cut-off; inactive = mostly below about 10%); settings: stronger effect = higher value
[2] = stimulators of insulin release from INS-1E, primary screen, cell-based, 5 mM glucose, NPC library (AID 1117329;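 active = compound raises insulin release from rat beta cells at 5 mM glucose, no numeric limit stated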); settings: rat INS-1E insulin secretion, at 10 µM, stronger effect = higher value
[3] = growth inhibition of GSK3B-pretreated HCT116 cells – cell-based, CellTiter-Glo, 0.2 to 20 µM (AID 1117336;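 active = compounds lowering colon cancer cell viability after pretreatment blocking the GSK3B kinase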); settings: HCT116 viability after GSK3B inhibitor, at 20 µM, stronger effect = higher value
[4] = inhibition of endothelial tube formation, primary screen, imaging, VEGF stimulated, CD31 staining, tube area, NPC library (AID 1117340;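 active = compound that reduces growth-factor-driven endothelial tube area in a mixed cell culture, no cutoff stated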); settings: VEGF-stimulated ADSC/ECFC co-culture, at 10 µM, stronger effect = higher value
[5] = GLP1 release stimulators, primary, NCI-H716, NPC library (AID 1117341;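 active = compound raises GLP1 secretion from the human gut endocrine cells, with no numeric limit stated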); settings: NCI-H716 cells, at 10 µM, stronger effect = higher value
[6] = HCT116 colon cancer cell growth inhibition, primary screen, CellTiter-Glo luminescence, NPC library (AID 1117342;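 active = compounds that lower survival of HCT116 colon cancer cells in the luminescence readout, no numeric limit stated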); settings: at 20 µM (top of the series)
[7] = reduced SW480 viability measured with CellTiter-Glo, NPC library, primary (AID 1117343;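 active = compounds that lower viability of the colon cancer cells in the luminescence readout, with no numeric limit stated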); settings: CellTiter-Glo luminescence; at 20 µM (top of the series)
[8] = NPC library primary testing for decreased DLD-1 cell viability via CellTiter-Glo (AID 1117346;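 active = compounds that lower survival of DLD-1 colon cancer cells in the luminescence readout, no cutoff given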); settings: DLD-1 viability, CellTiter-Glo luminescence; at 20 µM (top of the series)
[9] = molecular target: 6-phosphogluconate dehydrogenase, decarboxylating (Homo sapiens) (UniProt P52209); assay: inhibition of human phosphogluconate dehydrogenase – biochemical, recombinant enzyme, NADPH absorbance, primary screen (AID 1159550;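 active = at least 20% inhibition of 6-phosphogluconate dehydrogenase activity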); settings: recombinant 6PGD, NADPH absorbance 341 nm; at 10 µM; stronger effect = higher value
Chain of 6-phosphogluconate dehydrogenase, decarboxylating (Homo sapiens) (P52209 whole entry, looked up): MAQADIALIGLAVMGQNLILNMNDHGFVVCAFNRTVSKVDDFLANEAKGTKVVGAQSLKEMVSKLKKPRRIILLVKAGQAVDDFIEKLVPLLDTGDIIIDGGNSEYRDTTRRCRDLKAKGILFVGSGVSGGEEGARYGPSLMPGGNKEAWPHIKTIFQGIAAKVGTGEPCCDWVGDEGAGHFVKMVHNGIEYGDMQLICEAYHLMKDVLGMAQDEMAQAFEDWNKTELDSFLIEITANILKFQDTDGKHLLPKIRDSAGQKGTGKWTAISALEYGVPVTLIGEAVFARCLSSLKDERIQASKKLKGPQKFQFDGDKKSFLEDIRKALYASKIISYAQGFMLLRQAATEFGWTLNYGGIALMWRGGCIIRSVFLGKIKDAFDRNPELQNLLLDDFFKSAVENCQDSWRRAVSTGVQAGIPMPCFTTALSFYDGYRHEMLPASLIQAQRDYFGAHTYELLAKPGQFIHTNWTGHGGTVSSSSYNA

[10] = modulation of C. elegans fzo-1 (AID 1259413; call rule not given here;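 also: fzo-1 mutant C. elegans worms in liquid wells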); settings: C. elegans fzo-1 modulator screen, mean read-out; stronger effect = higher value
[11] = EMT-state selective cytotoxicity in co-culture – imaging, PC-3E GFP, TEM4-18 mCherry, primary screen (AID 1345086;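 active = compounds killing one labelled cell type while sparing the other, by normalised counts and ratio limits, not self-fluorescent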;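 as to all read-outs here: cells exposed to compound for 72 h before imaging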;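 as to red/green cell ratio (normalised): normalised mesenchymal count divided by normalised epithelial count so high means epithelial killing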); settings: PC-3E GFP / TEM4-18 mCherry co-culture, imaging cell counts, at 1 µM; for red/green cell ratio (normalised): actives lie on both sides, counts scaled to control wells, 1 = unselective
[12] = MELAS cybrid and Rieske KO viability enhancers – cell-based, MELAS cybrids, Rieske KO mouse fibroblasts, CellTiter-Glo, primary screen (AID 1508586;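 active = mean z-score across replicates of 1.96 or higher in either the MELAS or the Rieske mutant cell line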;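 also: z relative to plate mean and SD of compound and empty wells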); settings: low glucose
[13] = drug combination growth inhibition, ovarian cancer – cell-based, oncology-focused library, rucaparib conditional, profiling panel (AID 1508598); settings: patient-derived ovarian cancer cells, CellTiter-Glo viability, 144 h, stronger effect = lower value
[14] = molecular target: NAD(+) hydrolase SARM1 (Homo sapiens) (UniProt Q6SZW1); assay: blocking NAD cleavage by SARM1 SAM-TIR – cell lysate, NAD-Glo luminescence (AID 1508614;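 active = compound whose remaining NAD level is above about 45 nM, limit read from the data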;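 also: higher remaining NAD means stronger inhibition of SARM1 NADase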); settings: SAM-TIR HEK293T lysate NADase, at 1 µM, stronger effect = higher value
Chain of NAD(+) hydrolase SARM1 (Homo sapiens) (Q6SZW1 whole entry, looked up, the tested form may be a part): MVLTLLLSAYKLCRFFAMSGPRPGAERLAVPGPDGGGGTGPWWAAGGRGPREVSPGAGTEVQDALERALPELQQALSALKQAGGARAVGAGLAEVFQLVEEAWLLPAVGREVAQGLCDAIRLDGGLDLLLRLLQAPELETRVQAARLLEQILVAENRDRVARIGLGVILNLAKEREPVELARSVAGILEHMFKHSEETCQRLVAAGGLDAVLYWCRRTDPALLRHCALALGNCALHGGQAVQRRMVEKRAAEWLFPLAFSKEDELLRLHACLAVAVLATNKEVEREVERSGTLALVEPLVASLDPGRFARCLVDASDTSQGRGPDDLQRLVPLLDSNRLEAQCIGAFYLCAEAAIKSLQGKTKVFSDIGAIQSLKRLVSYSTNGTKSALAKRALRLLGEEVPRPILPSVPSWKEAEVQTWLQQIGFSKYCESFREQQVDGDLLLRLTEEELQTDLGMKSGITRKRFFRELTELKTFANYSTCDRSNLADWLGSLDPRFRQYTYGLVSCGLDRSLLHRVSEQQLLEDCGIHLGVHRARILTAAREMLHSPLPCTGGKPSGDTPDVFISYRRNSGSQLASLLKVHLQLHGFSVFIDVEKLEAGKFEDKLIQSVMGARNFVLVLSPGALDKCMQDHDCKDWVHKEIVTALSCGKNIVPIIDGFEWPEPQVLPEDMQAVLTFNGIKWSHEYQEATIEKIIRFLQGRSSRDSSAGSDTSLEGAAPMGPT

[15] = molecular target: Mitogen-activated protein kinase 7 (Homo sapiens) (UniProt Q13164); assay: Gal4-ERK5 driven luciferase induction – cell-based, HTS, primary screen (AID 1508626;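 active = luciferase signal above three times the same-plate solvent-only control wells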;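 also: luciferase driven by Gal4-ERK5 fusion binding five Gal4 sites before minimal TATA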); settings: HeLa Gal4-ERK5 transactivation, 18 h, at 5 µM, stronger effect = higher value
Chain of Mitogen-activated protein kinase 7 (Homo sapiens) (Q13164 whole entry, looked up, the tested form may be a part): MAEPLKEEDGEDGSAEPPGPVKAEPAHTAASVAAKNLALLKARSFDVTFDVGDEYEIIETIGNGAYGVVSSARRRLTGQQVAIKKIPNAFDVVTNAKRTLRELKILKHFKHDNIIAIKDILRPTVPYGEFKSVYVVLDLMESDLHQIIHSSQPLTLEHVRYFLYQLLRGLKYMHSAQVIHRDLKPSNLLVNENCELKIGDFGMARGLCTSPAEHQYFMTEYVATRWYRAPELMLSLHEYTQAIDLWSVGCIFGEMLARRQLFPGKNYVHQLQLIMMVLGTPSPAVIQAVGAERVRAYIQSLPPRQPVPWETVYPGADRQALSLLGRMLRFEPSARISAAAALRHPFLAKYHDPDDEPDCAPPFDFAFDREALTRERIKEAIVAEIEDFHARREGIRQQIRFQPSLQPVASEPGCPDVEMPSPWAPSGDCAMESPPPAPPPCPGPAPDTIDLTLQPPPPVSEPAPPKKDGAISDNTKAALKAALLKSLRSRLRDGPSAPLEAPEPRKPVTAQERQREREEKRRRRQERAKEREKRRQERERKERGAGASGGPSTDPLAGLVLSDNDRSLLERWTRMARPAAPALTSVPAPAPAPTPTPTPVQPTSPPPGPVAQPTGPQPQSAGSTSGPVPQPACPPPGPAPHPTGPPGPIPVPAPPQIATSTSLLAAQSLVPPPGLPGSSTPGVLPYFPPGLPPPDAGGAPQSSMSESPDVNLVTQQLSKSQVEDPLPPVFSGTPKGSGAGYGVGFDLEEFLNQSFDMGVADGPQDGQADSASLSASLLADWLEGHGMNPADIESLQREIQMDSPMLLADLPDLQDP

F380Y = assay: BK channel mutant inhibitors and activators – cell-based, U2OS BacMam, thallium flux, beta subunits, selectivity assay, profiling panel (AID 1259406;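 active = thallium flux through the channel raised or lowered by more than 3 SD from vehicle-only wells, actives on both sides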;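 also: initial slope of Thallos dye fluorescence rise after thallium is added; log ratio against the mean of 0.3% DMSO vehicle wells on the same plate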); settings: U2OS BacMam BK variants, at 30 µM
F380Y/beta1 = assay: as above; settings: U2OS BacMam BK variants, at 30 µM
F380Y/beta2Delta = assay: as above; settings: U2OS BacMam BK variants, at 30 µM
[16] = measured here: epithelial PC-3E GFP cell survival
[17] = measured here: mesenchymal TEM4-18 mCherry cell survival
[18] = MELAS cybrid survival, CellTiter-Glo 48 h, stronger effect = higher value
[19] = Rieske KO mouse fibroblast survival, CellTiter-Glo 72 h

O=c1[nH]cnc2[nH]ncc12
-0.183 and 0.499 and -0.321: z-score [12, 19]
1.15: normalised cell number [11, 17]
1%: nuclear beta-catenin stimulation ([1]; stimulation, at 2 µM)
inactive: nuclear beta-catenin stimulation ([1]; at 10 µM) -0.8% | insulin secretion stimulation [2] -2.4% | viability decrease [3] 3.7% | tube area decrease [4] -6.1% | GLP1 secretion stimulation [5] 0.1% | inhibition of viability [6] 2.7% | viability decrease (inhibition) [7] 25% | viability decrease (inhibition) [8] -0.95% | inhibition [9] 10.8% | mean signal [10] 267 | red/green cell ratio (normalised) [11] 1.08 | z-score [12, 18] 0.356 and -0.148 and 0.116 | viability ([13]; at 0.000305 µM, OCI-C5x cells, with rucaparib 10 µM, 100% = cells with rucaparib alone) 116% | viability ([13]; at 0.000305 µM, OCI-C5x cells, without rucaparib) 122% | viability ([13]; at 0.000305 µM, OCI-P5x cells, with rucaparib 20 µM, 100% = cells with rucaparib alone) 106% | viability ([13]; at 0.000305 µM, OCI-P5x cells, without rucaparib) 127% | viability ([13]; at 0.00122 µM, OCI-C5x cells, with rucaparib 10 µM, 100% = cells with rucaparib alone) 124% | viability ([13]; at 0.00122 µM, OCI-C5x cells, without rucaparib) 130% | viability ([13]; at 0.00122 µM, OCI-P5x cells, with rucaparib 20 µM, 100% = cells with rucaparib alone) 105% | viability ([13]; at 0.00122 µM, OCI-P5x cells, without rucaparib) 118% | viability ([13]; at 0.00488 µM, OCI-C5x cells, with rucaparib 10 µM, 100% = cells with rucaparib alone) 118% | viability ([13]; at 0.00488 µM, OCI-C5x cells, without rucaparib) 125% | viability ([13]; at 0.00488 µM, OCI-P5x cells, without rucaparib) 111% | viability ([13]; at 0.0195 µM, OCI-C5x cells, with rucaparib 10 µM, 100% = cells with rucaparib alone) 114% | viability ([13]; at 0.0195 µM, OCI-C5x cells, without rucaparib) 121% | viability ([13]; at 0.0195 µM, OCI-P5x cells, with rucaparib 20 µM, 100% = cells with rucaparib alone) 104% | viability ([13]; at 0.0195 µM, OCI-P5x cells, without rucaparib) 114% | viability ([13]; at 0.0781 µM, OCI-C5x cells, with rucaparib 10 µM, 100% = cells with rucaparib alone) 117% | viability ([13]; at 0.0781 µM, OCI-C5x cells, without rucaparib) 124% | viability ([13]; at 0.0781 µM, OCI-P5x cells, without rucaparib) 105% | viability ([13]; at 0.313 µM, OCI-C5x cells, with rucaparib 10 µM, 100% = cells with rucaparib alone) 113% | viability ([13]; at 0.313 µM, OCI-C5x cells, without rucaparib) 117% | viability ([13]; at 0.313 µM, OCI-P5x cells, with rucaparib 20 µM, 100% = cells with rucaparib alone) 102% | viability ([13]; at 0.313 µM, OCI-P5x cells, without rucaparib) 105% | viability ([13]; at 1.25 µM, OCI-C5x cells, with rucaparib 10 µM, 100% = cells with rucaparib alone) 122% | viability ([13]; at 1.25 µM, OCI-C5x cells, without rucaparib) 114% | viability ([13]; at 1.25 µM, OCI-P5x cells, without rucaparib) 105% | viability ([13]; at 5 µM, OCI-C5x cells, with rucaparib 10 µM, 100% = cells with rucaparib alone) 111% | viability ([13]; at 5 µM, OCI-C5x cells, without rucaparib) 109% | remaining NAD [14] 10 nM | luciferase signal [15] 36 AU | log fold change Tl+ flux (F380Y) 0.0236 | log fold change Tl+ flux (F380Y/beta1) 0.000941 | log fold change Tl+ flux (F380Y/beta2Delta) -0.00565
1.06: normalised cell number [11, 16]
active: viability ([13]; at 0.00488 µM, OCI-P5x cells, with rucaparib 20 µM, 100% = cells with rucaparib alone) 98.6% | viability ([13]; at 0.0781 µM, OCI-P5x cells, with rucaparib 20 µM, 100% = cells with rucaparib alone) 99.6% | viability ([13]; at 1.25 µM, OCI-P5x cells, with rucaparib 20 µM, 100% = cells with rucaparib alone) 91.4% | viability ([13]; at 5 µM, OCI-P5x cells, with rucaparib 20 µM, 100% = cells with rucaparib alone) 91.3% | viability ([13]; at 5 µM, OCI-P5x cells, without rucaparib) 98%

CCc1cc(C(N)=S)ccn1
0.97: normalised cell number [11, 17]
1.01: normalised cell number [11, 16]
0.0377 and 0.257: z-score [12, 19]
0.5%: nuclear beta-catenin stimulation ([1]; stimulation, at 2 µM)
inactive: nuclear beta-catenin stimulation ([1]; at 10 µM) 0.1% | insulin secretion stimulation [2] 1% | viability decrease [3] -19.3% | tube area decrease [4] 2.7% | GLP1 secretion stimulation [5] -4% | inhibition of viability [6] -7.9% | viability decrease (inhibition) [7] 6.3% | viability decrease (inhibition) [8] -11% | inhibition [9] 11% | mean signal [10] 267 | red/green cell ratio (normalised) [11] 0.96 | z-score [12, 18] 0.0369 and 0.0584 | remaining NAD [14] 10 nM | luciferase signal [15] 40 AU | log fold change Tl+ flux (F380Y) 0.0115 | log fold change Tl+ flux (F380Y/beta1) 0.0016 | log fold change Tl+ flux (F380Y/beta2Delta) -0.0262

N[C@@H](Cc1cc(I)c(Oc2cc(I)c(O)c(I)c2)c(I)c1)C(=O)O
-1.8%: nuclear beta-catenin stimulation ([1]; stimulation, at 2 µM)
-0.144 and -1.61: z-score [12, 19]
inactive: nuclear beta-catenin stimulation ([1]; at 10 µM) -0.2% | insulin secretion stimulation [2] 1.4% | viability decrease [3] 24.1% | tube area decrease [4] 5.6% | GLP1 secretion stimulation [5] 0.1% | inhibition of viability [6] 36.7% | viability decrease (inhibition) [7] 26% | viability decrease (inhibition) [8] -2% | inhibition [9] 12.1% | mean signal [10] 252 | red/green cell ratio (normalised) [11] 1.06 | z-score [12, 18] -0.661 and -0.549 | remaining NAD [14] 10 nM | luciferase signal [15] 112 AU | log fold change Tl+ flux (F380Y) -0.00167
0.96: normalised cell number [11, 16]
active: log fold change Tl+ flux (F380Y/beta1) 0.13 | log fold change Tl+ flux (F380Y/beta2Delta) 0.163
1.02: normalised cell number [11, 17]

Reference: PubChem BioAssay
